A selection: hits, their analogues and other compounds. The true share with any hit is near 2.4%.
D2 ag-1: D2 dopamine receptor (human) agonism. P14416. HEK293 T-REx D2 cells, calcium flux agonist mode. activation, % at 2 µM. 340,000 compounds, 0.53% hits. AID 485358;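 active = activation over 3 SD above normal in the single-dose calcium agonist read, cut at about 30% in these data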
Target sequence (P14416 whole entry, looked up): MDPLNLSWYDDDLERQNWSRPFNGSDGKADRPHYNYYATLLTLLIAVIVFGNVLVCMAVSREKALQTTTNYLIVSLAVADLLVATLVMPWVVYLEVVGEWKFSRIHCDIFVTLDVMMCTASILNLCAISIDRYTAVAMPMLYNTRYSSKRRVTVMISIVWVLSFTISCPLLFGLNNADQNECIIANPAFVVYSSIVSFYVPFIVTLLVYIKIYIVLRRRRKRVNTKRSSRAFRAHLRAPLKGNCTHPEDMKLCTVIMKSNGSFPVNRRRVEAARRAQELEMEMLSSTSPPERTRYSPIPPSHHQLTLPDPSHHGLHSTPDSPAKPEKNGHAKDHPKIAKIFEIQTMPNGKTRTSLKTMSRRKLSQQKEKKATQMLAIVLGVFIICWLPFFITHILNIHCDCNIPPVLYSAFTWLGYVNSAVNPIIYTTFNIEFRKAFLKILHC
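Calcium-flux readout, 1 cycle/sec over 180 s following compound pin transfer, in inducible HEK293 Trex D2 cells (force-coupled); dopamine controls included. Positive calcium responses during this window marked compounds as potential agonists.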
D2 antag: antagonists of human D2 dopamine receptor; inhibition, % at 10 µM; 340,000 compounds, 2% hits; HEK293 TREx D2 cells, calcium flux, dopamine EC80; in the data active = inhibition above about 30%; inactive = below that, where a call was filed
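Cells plated overnight at 30 C with tetracycline; no-wash calcium dye, 30–90 min RT; 10 s baseline; compound pinned; 180 s read; EC80 dopamine added; another 180 s read.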
D2 ag-2: activates the human D2 dopamine receptor; P14416; DiscoveRx PathHunter D2 beta-arrestin, luminescence, 90 min; 100% = 57 uM dopamine signal; 360,000 compounds, 0.084% hits; activation, % (no concentration beside the values); AID 624465; in the data active = activation above about 40%
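DiscoveRx PathHunter D2 beta-arrestin cells (2,100/well) attached overnight, then compound-stimulated 90 min at 37 C in HBSS/10 mM HEPES/0.1% Tween-20 buffer; beta-galactosidase complementation read by luminescence after 1 h at ambient temperature. Dopamine 57 uM final (EC100) as control.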
D2 PAM-1: D2 dopamine receptor (human) potentiation; P14416; HEK293 T-REx D2, calcium flux, EC20 dopamine potentiation; potentiation, % at 10 µM; 340,000 compounds, 0.34% hits; AID 485347;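 active = potentiation over 3 SD above the plate norm, cut at about 30% in these data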
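Using a no-wash calcium dye in inducible, force-coupled HEK293 Trex cells expressing D2, we tracked fluorescence each second for 180 s after compound, then for 180 s after EC20 dopamine to detect augmented signalling.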
D2 PAM-2: positive allosteric modulators of human D2 dopamine receptor; DiscoveRx D2 beta-arrestin cells, luminescence, 90 min; 100% = 57 uM dopamine signal; 360,000 compounds, 0.23% hits; AID 624464; P14416; potentiation, % (concentration not given with the values); in the data active = potentiation above about 50%
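PathHunter D2 cells, attached overnight at 37 deg C, received compound in DMSO plus dopamine at EC20 (50 nM final) for 90 min at 37 deg C. Beta-arrestin recruitment was read as luminescence after 1 h with detection reagent at ambient temperature.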
A number is an active result; . = inactive; / = not tested or not shown.

SMILES	D2 ag-1	D2 antag	D2 ag-2	D2 PAM-1	D2 PAM-2
COc1ccc(CNC(=O)CC2N=C3c4ccccc4N=C(SCC(=O)Nc4ccc(C(C)C)cc4)N3C2=O)cc1 (stereo not drawn)	.	/	/	.	/
CC1CCCN(CCOCCOc2ccc(Cl)cc2Br)C1 (stereo not drawn)	.	83	.	.	.
O=C(CCCCCN1C(=O)CCC1=O)Nc1ncn[nH]1	.	45	.	/	.
Oc1ccc(C(=S)N2CCCC2)cc1	.	.	.	.	.
O=C1CC2(CCN(C(=O)c3ccc(F)c(F)c3)CC2)Oc2ccccc21	.	.	.	.	.
NC(=O)C1CCN(S(=O)(=O)c2cccc(S(=O)(=O)N3CCCCC3)c2)CC1	.	70.4	.	.	.
COc1ccc(C2=NS(=O)(=O)N(C)C(C(=O)Nc3ccc(OC)c(OC)c3)=C2)cc1	.	55.7	.	.	.
O=c1cc(-c2ccc(O)cc2)oc2ccc(O)cc12	.	37	.	.	.
COc1ccc(CNC(=O)c2cccn2-c2nnc(N3CCCC3)s2)c(OC)c1	.	/	/	.	/
COc1cccc(CC(=O)OC(C)C(=O)NCc2ccc3c(c2)OCO3)c1 (stereo not drawn)	.	55	.	.	.
O=C(CSc1nc(=O)[nH]c2c1CCC2)NCc1ccc(Cl)cc1	.	/	/	.	/
CC1(C)Nc2ccc(O)cc2-c2c1ssc2=S	.	36	.	.	.
CC(=O)c1cccc(OCC(O)CNCCc2ccc(Cl)cc2)c1 (stereo not drawn)	.	.	.	.	.
CC(=O)c1ccc(OCC(O)CN2CCOCC2)cc1 (stereo not drawn)	.	.	.	.	.
CCN(CC)S(=O)(=O)c1ccc2c(c1)c(=O)c(C(=O)N1CCN(c3cccc(C)c3)C(C)C1)cn2C (stereo not drawn)	.	/	/	.	/
Cc1ccc(Cn2c(CNS(=O)(=O)c3ccc(Cl)s3)nc3cccnc32)cc1	.	/	/	.	/
Cc1c(C(=O)NCc2ccc3c(c2)OCCO3)sc(=O)n1Cc1cccc(C(F)(F)F)c1	/	/	.	/	.
O=c1onc(-c2ccccc2Cl)n1-c1ccccc1Cl	/	/	40	/	58
CCOC(=O)Nc1sc2c(c1C#N)CCCC2	.	.	.	.	.
CCc1cnc(Nc2nc(C(N)Cc3ccc(F)cc3)cs2)nc1 (stereo not drawn)	/	/	.	/	.
COc1ccc(CNC(=O)c2ccc3c(c2)nc2n3CCC(C)C2)c(OC)c1 (stereo not drawn)	.	/	/	.	/
Cn1c(=O)c2cc(S(=O)(=O)NC(Cc3ccccc3)C(=O)Nc3ccc(F)cc3)ccc2n(C)c1=O (stereo not drawn)	.	/	/	.	/
CCNC(=S)NC1CC2CCCC(C1)N2CCc1ccccc1 (stereo not drawn)	.	.	.	.	.
COc1ccc(CCNC(=O)CCn2c(=O)[nH]c3cc(OC)c(OC)cc3c2=O)cc1OC	.	.	.	.	.
CCOc1ccc(NC(=O)c2cnn(-c3ccc(C)c(C)c3)c2C2CCN(C(=O)OC(C)(C)C)CC2)cc1	/	/	/	.	/
SMILES	D2 ag-1	D2 antag	D2 ag-2	D2 PAM-1	D2 PAM-2
Cc1ccccc1-n1ncc2c([N+](=O)[O-])cc([N+](=O)[O-])cc21	.	.	.	.	83
O=C(Nc1ccc2c(c1)OCCO2)c1cccc2nc3ccccc3nc12	.	.	.	34.3	.
CCOc1cc(CN2CCN(c3cccc(C(F)(F)F)c3)CC2)ccc1OC	.	.	.	.	.
COc1ccc(C(=O)Nc2ccc(Cl)c(Cl)c2)c(OC)n1	.	.	.	.	.
NC(=O)CCN1CCN(CCOC2Cc3cc(Cl)ccc3Sc3ccccc32)CC1 (stereo not drawn)	.	94	.	.	.
Fc1ccc(N2CCN(Cc3cnc(Cl)s3)CC2)cc1	39	.	.	.	.
COc1ccc(C(c2nnnn2C2CCCC2)N2CCC(C)CC2)cc1 (stereo not drawn)	.	.	.	30	.
O=C(Nc1cccc(/C=C/c2ccccn2)c1)c1ccc(-n2cncn2)c([N+](=O)[O-])c1	.	.	.	.	62.8
CN(C)S(=O)(=O)c1ccc(Cl)c(NC(=O)C2CCN(S(=O)(=O)c3cccs3)CC2)c1	.	31	.	.	.
COc1ccc(N(CC(=O)NC(C)c2ccccc2)S(=O)(=O)c2c(C)nn(C)c2C)cc1 (stereo not drawn)	.	/	/	.	/
CCc1c(C(C)S(=O)(=O)c2ccccc2)[nH]c(=O)n1CC (stereo not drawn)	.	35	.	.	.
